# Data: PubChem BioAssay (NCATS)
# Records with an inconclusive call do not appear. Where a call stands in place of a potency, no number is given. Active and inactive are the calls of the source. Calls follow the shape of the dose curve; as a rule, active = well fitted curve in the direction sought with a large enough effect; inconclusive = small, poorly fitted or top-dose-only effect, or another doubt; inactive = no such curve, though single readings can be large; an effect the other way counts as inactive or inconclusive.
# Experiments:
# [1] = biological target: Voltage-gated inwardly rectifying potassium channel KCNH2 (Homo sapiens) (UniProt Q12809); test: qHTS Assay for Small Molecule Inhibitors of the Human hERG Channel Activity (AID 588834); conditions: U2OS BacMam hERG, FluxOR thallium flux fluorescence; series mostly up to 46.1 µM;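 also: lower thallium flux fluorescence means stronger hERG block; nearly all actives have a fitted effect of over 50% in size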
# Outline: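 Measured: FluxOR fluorescence after thallium stimulation in U2OS cells transduced with hERG by baculovirus. Compounds pre-incubated around 10 min; medium Opti-MEM with 2% FCS. AC50 from Hill equation.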
# [2] = biological target: Luciferin 4-monooxygenase (Photinus pyralis) (UniProt P08659); test: Biochemical firefly luciferase enzyme assay for NPC (AID 624030); also: nearly all actives have a fitted effect of over 70% in size; conditions: purified P. pyralis luciferase, luminescence, 5 min; series mostly up to 58.6 µM
# Outline: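 Purified P. pyralis luciferase at 10 nM in 50 mM Tris Acetate (final), luminescence read within 5 minutes of enzyme addition to compounds. Activity normalised to PTC124 versus DMSO; concentration-response curves classed by r2, magnitude and activity.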
# [3] = qHTS for Inhibitors of the vitamin D receptor (VDR): Hit Validation using a Texas Red Assay (AID 602201); conditions: VDR coregulator binding, Texas Red fluorescence polarization; agonist-bound VDR ligand-binding domain
# Outline: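 Fluorescence polarization with 1.5 uM VDR-LBD, LG19078 and 7 nM Texas Red (final). After 2 hours at ambient temperature, read at Ex 595 nm/Em 615 nm.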
# Potency is read from the fitted curve at half-maximal effect.
# Chain of Voltage-gated inwardly rectifying potassium channel KCNH2 (Homo sapiens) (Q12809 whole entry, looked up): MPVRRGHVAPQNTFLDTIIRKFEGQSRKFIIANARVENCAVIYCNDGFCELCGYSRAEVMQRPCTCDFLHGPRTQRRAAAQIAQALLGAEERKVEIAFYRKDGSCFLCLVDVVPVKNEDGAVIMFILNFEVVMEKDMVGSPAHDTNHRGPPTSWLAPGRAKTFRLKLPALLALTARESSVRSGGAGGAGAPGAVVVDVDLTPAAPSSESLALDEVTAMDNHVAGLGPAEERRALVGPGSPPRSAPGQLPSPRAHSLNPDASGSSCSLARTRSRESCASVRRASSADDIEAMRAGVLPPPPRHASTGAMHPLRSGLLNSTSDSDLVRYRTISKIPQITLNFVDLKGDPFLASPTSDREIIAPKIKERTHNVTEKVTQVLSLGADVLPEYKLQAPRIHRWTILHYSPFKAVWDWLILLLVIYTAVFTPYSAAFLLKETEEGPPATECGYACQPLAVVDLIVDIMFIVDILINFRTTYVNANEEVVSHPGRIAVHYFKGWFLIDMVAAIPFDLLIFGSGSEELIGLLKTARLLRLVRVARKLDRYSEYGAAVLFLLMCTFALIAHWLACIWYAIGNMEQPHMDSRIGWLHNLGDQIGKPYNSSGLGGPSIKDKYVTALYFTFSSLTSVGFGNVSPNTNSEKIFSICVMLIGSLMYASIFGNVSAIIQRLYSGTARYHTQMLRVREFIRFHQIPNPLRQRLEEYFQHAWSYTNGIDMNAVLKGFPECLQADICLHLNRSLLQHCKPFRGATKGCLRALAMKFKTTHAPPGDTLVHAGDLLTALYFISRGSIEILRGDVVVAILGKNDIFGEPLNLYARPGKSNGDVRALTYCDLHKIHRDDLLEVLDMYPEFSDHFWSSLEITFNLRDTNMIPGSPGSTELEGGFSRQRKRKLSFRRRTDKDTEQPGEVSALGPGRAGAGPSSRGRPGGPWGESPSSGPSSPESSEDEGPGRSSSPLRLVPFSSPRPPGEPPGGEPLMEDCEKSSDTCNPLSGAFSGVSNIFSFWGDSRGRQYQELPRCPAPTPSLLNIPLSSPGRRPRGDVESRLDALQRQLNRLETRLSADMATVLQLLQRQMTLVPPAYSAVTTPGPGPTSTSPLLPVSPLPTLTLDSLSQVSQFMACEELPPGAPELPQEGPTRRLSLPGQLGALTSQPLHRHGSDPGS
# Chain of Luciferin 4-monooxygenase (Photinus pyralis) (P08659 whole entry, looked up): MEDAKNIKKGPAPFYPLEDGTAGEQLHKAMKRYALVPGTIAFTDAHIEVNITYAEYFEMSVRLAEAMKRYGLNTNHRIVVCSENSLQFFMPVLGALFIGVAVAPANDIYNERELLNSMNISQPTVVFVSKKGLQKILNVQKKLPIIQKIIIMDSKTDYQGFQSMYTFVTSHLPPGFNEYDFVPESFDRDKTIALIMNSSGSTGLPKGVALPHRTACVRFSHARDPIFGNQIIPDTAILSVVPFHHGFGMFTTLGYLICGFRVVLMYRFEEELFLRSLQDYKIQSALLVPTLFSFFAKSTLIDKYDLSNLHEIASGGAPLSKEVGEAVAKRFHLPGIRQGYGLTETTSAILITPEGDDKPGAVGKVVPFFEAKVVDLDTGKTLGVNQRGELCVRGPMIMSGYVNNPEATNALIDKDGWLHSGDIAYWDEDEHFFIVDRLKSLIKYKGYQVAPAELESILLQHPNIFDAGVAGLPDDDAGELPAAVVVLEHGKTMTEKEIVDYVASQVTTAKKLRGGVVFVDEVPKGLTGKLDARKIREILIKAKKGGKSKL
smiles,measurement,setting,value
Cc1c(Nc2ncccc2C(=O)O)cccc1C(F)(F)F,Potency,[1],inactive
CN(C)c1nc2c(Br)c(Br)c(Br)c(Br)c2[nH]1,Potency,[1],inactive
OC[C@H]1O[C@@H](n2cnc3c(NC4CCCCC4)ncnc32)[C@H](O)[C@@H]1O,Potency,[1],inactive
CO[C@H]1C[C@@H]2CC[C@@H](C)[C@@](O)(O2)C(=O)C(=O)N2CCCC[C@H]2C(=O)O[C@H]([C@H](C)C[C@@H]2CC[C@@H](O)[C@H](OC)C2)CC(=O)[C@H](C)C=C(C)[C@@H](O)[C@@H](OC)C(=O)[C@H](C)C[C@H](C)/C=C/C=CC=C1C,Potency,[1],inactive
Oc1cc(O)cc(/C=C/c2ccc(O)c(O)c2)c1,Potency,[1],inactive
CO/N=C(\C(=O)N[C@@H]1C(=O)N2C(C(=O)O)=C(COC(C)=O)CS[C@H]12)c1csc(N)n1 (stereo in doubt),Potency,[1],inactive
N#C/C(=C\c1ccc(O)c(O)c1)C(=O)c1ccc(O)c(O)c1,Potency,[1],inactive
O=C1C(SCCO)=C(SCCO)C(=O)c2ccccc21,Potency,[1],inactive
Cc1cc(NC(=O)Nc2ccc3c(ccn3C)c2)sn1,Potency,[1],inactive
CC12C(=O)OC(=O)C1(C)C1CCC2O1 (stereo unspecified),Potency,[1],inactive
COc1cc(NC(C)CCCN)c2ncccc2c1 (stereo unspecified),Potency,[1],inactive
CC(C(=O)O)c1ccc(C(=O)c2cccs2)cc1 (stereo unspecified),Potency,[1],inactive
COc1cc(OC)c(/C=C2/C(=O)Nc3ccccc32)c(OC)c1,Potency,[1],inactive
O=C(O)/C=C/C(O)c1ccc(Cl)cc1 (stereo unspecified),Potency,[1],inactive
same,Potency,[2],inactive
O=c1[nH]c2ccccc2n1CCCN1CCN(C(c2ccccc2)c2ccccc2)CC1,Potency,[1],3.55 µM (active)
same,Potency,[2],inactive
C[C@@H](CN1CCC(Cc2ccccc2)CC1)[C@@H](O)c1ccc(O)cc1,Potency,[1],0.631 µM (active)
CCCCC1C(=O)N(c2ccccc2)N(c2ccc(O)cc2)C1=O (stereo unspecified),Potency,[1],inactive
same,Potency,[3],15.8 µM (active)
O=C(O)CC[C@@H](C(=O)O)N1C(=O)c2ccccc2C1=O,Potency,[1],inactive
CC1(C)S[C@@H]2[C@H](NC(=O)[C@H](NC(=O)N3CCN(S(C)(=O)=O)C3=O)c3ccccc3)C(=O)N2[C@H]1C(=O)O,Potency,[1],inactive
same,Potency,[2],inactive
CC(C(=O)O)c1ccc2c(c1)[nH]c1ccc(Cl)cc12 (stereo unspecified),Potency,[1],inactive
Cc1ccc(C(=O)O[C@H](C(=O)O)[C@@H](OC(=O)c2ccc(C)cc2)C(=O)O)cc1 (tested in a mixture with another compound),Potency,[1],inactive
O=C(O)COc1ccc(C(=O)c2cccs2)c(Cl)c1Cl,Potency,[1],inactive
same,Potency,[2],inactive
CC1(C)CCC=[N+]1[O-],Potency,[1],inactive
NC(=O)C(=O)O,Potency,[1],inactive
CN=c1nc(-c2ccccc2)n(-c2ccccc2)s1,Potency,[1],11.2 µM (active)
Cn1c(=O)c2[nH]c(-c3ccccc3)nc2n(C)c1=O,Potency,[1],inactive
CCCCCCCCCCCCCCCCCC(=O)NCC(COP(=O)([O-])OCC[N+](C)(C)C)OCC (stereo unspecified),Potency,[1],inactive
NC(N)=NC(=O)c1nc(Cl)c(N2CCCCCC2)nc1N,Potency,[1],8.91 µM (active)
C=CC(N)CCC(=O)O (stereo unspecified),Potency,[1],inactive
same,Potency,[2],inactive
O=C(O)c1cc(=O)c2c(Cl)cc(Cl)cc2[nH]1,Potency,[1],inactive
Cc1c(C(=O)O)c(O)cc2c1C(=O)c1c(O)c([C@@H]3O[C@H](CO)[C@@H](O)[C@H](O)[C@H]3O)c(O)c(O)c1C2=O,Potency,[1],inactive
Nc1c(CC(=O)O)cccc1C(=O)c1ccc(Br)cc1,Potency,[1],inactive
O=C(O)[C@@H]1C[C@@H](C(=O)O)N1,Potency,[1],inactive
CC(C)Cc1ccc([C@H](C)C(=O)O)cc1,Potency,[1],inactive
same,Potency,[2],inactive
CC[C@@H](C)[C@H]1O[C@]2(CC[C@@H]1C)C[C@@H]1C[C@@H](C/C=C(\C)[C@@H](O[C@H]3C[C@H](OC)[C@@H](O[C@H]4C[C@H](OC)[C@@H](O)[C@H](C)O4)[C@H](C)O3)[C@@H](C)/C=C/C=C3\CO[C@@H]4[C@H](O)C(C)=C[C@@H](C(=O)O1)[C@]34O)O2,Potency,[1],inactive
Cc1ccc(C(=O)c2ccc(CC(=O)O)n2C)cc1,Potency,[1],inactive
CCCCCCCCCCCC(=O)[O][Sn]([CH2]CCC)([CH2]CCC)[O]C(=O)CCCCCCCCCCC,Potency,[1],inactive
NCCCCCCCCCCN,Potency,[1],inactive
COc1cc2nc(N3CCN(C(=O)OCc4ccccc4)C(C(=O)NC(C)(C)C)C3)nc(N)c2cc1OC (stereo unspecified),Potency,[1],inactive
Cc1ccc(O)c(-n2nc3ccccc3n2)c1,Potency,[1],inactive
same,Potency,[2],2.87 µM (active)
CN(C)C(N)=NCCC[C@H](N)C(=O)O,Potency,[1],inactive
c1ccc(-c2ccccn2)nc1,Potency,[1],inactive
C#CCN1C(C)=C(C(=O)OC)C(c2cccc([N+](=O)[O-])c2)C(C(=O)OCC)=C1C (stereo unspecified),Potency,[1],inactive
